Measurements reported in PubChem BioAssay AID624417 (National Center for Advancing Translational Sciences (NCATS), 2012).
The whole screen tested about 410,000 compounds, of which about 6,400 (1.6%) were called active. Inconclusive results (about 20%) are left out. What follows is part of a selection rich in actives, with near analogues and random picks from the rest. Values without a mark were called inactive. Calls follow the shape of the dose curve; as a rule, active = well fitted inhibition curve with a large enough effect; inconclusive = small, poorly fitted or top-dose-only effect; inactive = no such curve, though single readings can be large or run the other way.

Molecular target: Glucagon-like peptide 1 receptor (Homo sapiens) (UniProt P43220)
Sequence (P43220 whole entry, looked up): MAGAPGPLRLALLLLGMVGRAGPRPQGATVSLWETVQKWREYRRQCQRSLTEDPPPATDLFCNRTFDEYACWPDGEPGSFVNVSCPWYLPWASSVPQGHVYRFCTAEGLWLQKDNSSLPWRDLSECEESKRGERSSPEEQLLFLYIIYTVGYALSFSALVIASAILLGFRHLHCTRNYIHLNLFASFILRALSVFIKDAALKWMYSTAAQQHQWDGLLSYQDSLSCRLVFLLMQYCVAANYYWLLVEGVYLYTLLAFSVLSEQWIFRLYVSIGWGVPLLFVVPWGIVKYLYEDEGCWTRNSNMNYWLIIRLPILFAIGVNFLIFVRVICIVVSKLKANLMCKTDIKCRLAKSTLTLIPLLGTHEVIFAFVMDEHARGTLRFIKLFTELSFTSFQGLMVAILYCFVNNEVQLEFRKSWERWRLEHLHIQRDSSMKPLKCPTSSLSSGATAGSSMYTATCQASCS
Assay: qHTS of GLP-1 Receptor Inverse Agonists (Inhibition Mode); also: nearly all actives have a fitted effect of over 55% in size
Conditions: HEK293 GLP-1R CRE-luciferase, luminescence, 24 h, GLP-1R form is constitutively active; series mostly up to 38.3 µM; activity change, negative = inhibition: at the top concentration
In short: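 Readout was luciferase luminescence, measured 12 min after detection reagent at room temperature. Beforehand, GLP-1R reporter HEK293 cells had sat 12 h, then received compounds for 24 hr at 37 deg C.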
% is scaled to controls: 0 for no effect and ±100 for the full control effect; potency is read from the fitted curve at half-maximal effect.

| SMILES | activity change, negative = inhibition | Potency |
| --- | --- | --- |
| OCCN1CCN(c2nnc(-c3ccccc3)c3ccccc23)CC1 | -8.64% |  |
| CCN(CC)CCNC(=O)c1sc2ncn(CC(=O)Nc3ccc(C)c(Cl)c3)c(=O)c2c1C |  | 11.2 µM (active) |
| COc1ccc(CC(=O)Nc2nc(-c3ccc(F)c(F)c3)cs2)cc1OC |  | 3.98 µM (active) |
| Cc1cc(-c2ccccc2)n2nc(C)c(-c3ccccc3)c2n1 | -1.84% |  |
| Cc1cc(C)cc(C(=O)NCCN2CCOCC2)c1 | 4.45% |  |
| Cc1ccc(OCC(O)CN2CCN(CC(O)COc3ccc(C)cc3Cl)CC2)c(Cl)c1 (stereo unspecified) | 3.12% |  |
| Cc1ccc(-c2c(N)nc3ncccn23)cc1 | 8.12% |  |
| CCCc1c(C)nc2scc(-c3ccc(Cl)cc3)n2c1=O | -2.09% |  |
| COc1ccc(C2(c3ccc(OC)cc3)NC(=O)N(CC(=O)Nc3cc(C)on3)C2=O)cc1 | -19% |  |
| CCc1cccc(NC(=O)CN(c2ccc(C)c(C)c2)S(=O)(=O)c2ccsc2C(=O)OC)c1 | 8.25% |  |
| CCCCCCNC(=O)O[C@]12C[C@@H](C(=O)OC)[C@@H](C(=O)OC)C[C@@]1(O)CN(S(=O)(=O)c1ccc(C)cc1)C2 | -28.7% |  |
| COc1ccc(C(CNC(=O)c2cccc(S(=O)(=O)Nc3ccc(Br)cc3)c2)N(C)C)cc1 (stereo unspecified) |  | 10 µM (active) |
| CCc1ccc(C(=O)NNC(=O)C2CCN(c3ncnc4sc(C)c(C)c34)CC2)cc1 |  | 10 µM (active) |
| COCCNC(=O)C1C(=O)Nc2ccccc2C(=O)N1c1ccc2c(c1)OCCO2 (stereo unspecified) | 15.6% |  |
| CN1CCN(S(=O)(=O)c2ccc(N3CCN(c4ccccc4O)CC3)c([N+](=O)[O-])c2)CC1 |  | 10 µM (active) |
| O=S(=O)(c1ccc2nc(N3CCN(c4cccc(Cl)c4)CC3)ccc2c1)N1CCCCC1 | 3.79% |  |

| SMILES | activity change, negative = inhibition | Potency |
| --- | --- | --- |
| Nc1ncnc2c1ncn2[C@@H]1O[C@H](C(=O)N2CCCN(Cc3ccccc3F)CC2)[C@@H](O)[C@H]1O | 20.7% |  |
| Cc1nc(N2CCN(c3ccccn3)CC2)c2c(C)c(C(=O)Nc3ccc(F)cc3)sc2n1 | 17.5% |  |
| CC1CCc2sc(C(=O)N/N=C/C3CCCCC3)cc2C1 (stereo unspecified) | 0.435% |  |
| CC1(C)CC(=O)C=C(c2ccc(COC(=O)c3cc(F)cc(F)c3)cc2)C1=O | -15.2% |  |
| CCc1c(C)nc2c(-c3ccccc3)c(C)nn2c1Nc1ccc(NC(C)=O)cc1 |  | 10 µM (active) |
| O=[N+]([O-])c1ccc(N2CCN(CC(O)COc3ccccc3)CC2)cc1 (stereo unspecified) | -33.7% |  |
| COc1ccc(NC(=O)CCN2CCN(CCO)CC2)cc1 | 1.87% |  |
| Cc1ccc(C)c(NC(=S)NNC(=S)Nc2ccc(C(C)C)cc2)c1 |  | 3.55 µM (active) |
| CN(c1ccc(OCC(=O)O)cc1)S(=O)(=O)c1ccc2ccccc2c1 | 3.29% |  |
| COc1ccc(OC)c(NC(=O)C2CCCN2S(=O)(=O)c2ccc3c(c2)CC(C)N3C(C)=O)c1 (stereo unspecified) | 52.3% |  |
| c1ccc(-c2csc(N3CCc4ccccc4C3)n2)cc1 | 3.39% |  |
| COc1ccc(C2CC(=O)NC(=O)C2)cc1 | 13.7% |  |
| Cc1cc(C(=O)N/N=C\C(Br)=C\c2ccccc2)c(C)o1 | 5.04% [at 7.66 µM] |  |
| CN(C(=O)COC(=O)CNC(=O)C12CC3CC(CC(C3)C1)C2)c1ccccc1 | 21.8% |  |
| CC1(C(=O)NS(=O)(=O)c2cccc(F)c2)CCN1C(=O)Cc1cc(F)ccc1F (stereo unspecified) | 11.6% |  |
